Drawing on the supplement of paper PMC6555819, this text covers PBM binding z-score for 40 sequences.

For the first test, the system named is PPARg:RXRa 270nM:90nM, anti-RXR (NR concentration 270 nM, RXRa partner concentration 90 nM). The test can be described thus: PBM binding z-score (relative to random genomic background probes); higher = stronger binding; sequences stand for … in GC…GCGATTGACAGCGTAGAATGAAGG
Summed up: (§1)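 Regression normalization was applied to scanned fluorescence from custom Agilent 4×180K protein-binding microarrays. Before scanning, arrays were incubated 1 h with ligand-free nuclear receptor dimers, and binding was detected with antibodies against each partner (one per run). Binding z-scores use the random background probes as reference.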
In turn, TCTCGGAGGACACGAAGCTCAGAGCTTTCCAGAG gave a PBM binding z-score of 0.617.

As for GCTGCTAGGTCAACTGATGGTCCGCTAAAGCTCG, the PBM binding z-score amounted to 2.97.

On to CCTAGTTGGTCAAGGTCACACTCGCTATAGGTAC, for which the PBM binding z-score was 3.32.

CTACCAAGGTGAACAAGGTCGCTGATTACTATTC returned a PBM binding z-score of 1.36.

In turn, ACATACAGGTGATGAAGGTAACTCAGGCTATCAT gave a PBM binding z-score of 0.534.

As for TAGCCTAGGTCATGGACCAGTATACCACGCGAAC, the PBM binding z-score is 3.32.

TAGCCTAGGTAATGCGGGCCAGTATAGTGTCGGC yielded a PBM binding z-score of -0.669.

CCTTTCGGGTCACGAGGTTATAGCACGACGAGCG displayed a PBM binding z-score of 6.75.

For the sequence GATACAGGGTCAGCTAGAAGCCAGAGTATGGAAA, the PBM binding z-score is 3.04.

In the case of ATTTCTAGGTAACAAGTTCAGTGAAAGAGAGGAC, the PBM binding z-score is 3.44.

Sequence ACTCGGAGGACAAAGGTCTGAGCTACGCCAGTGA came in with a PBM binding z-score of 3.29.

As for CCTAGCAGGCCAGGGTCAGTCAAGCATTTCGCTT, the PBM binding z-score was determined as 0.376.

CCTACTGGGCCCTTCAGAGGTCATTGATCATATG gave a PBM binding z-score of 1.95.

In turn, CCTTACGGGTCACGAGGTTATACCACGACGAGCG displayed a PBM binding z-score of 6.43.

For CAAACTAGGTCAAGAGGTCAAAGTACGCTTCCCG, the PBM binding z-score was 8.3.

CGAACGAGGGCAAGAGTTGATAGCAAATGCCGAT: the PBM binding z-score was 2.48.

Take ATCGAAAGGTCGATGTGAGTATAGAGAAAGGGAA: the PBM binding z-score was 1.77.

As to CCTTACGGGTCACCCCAGGTTATAGCATCGGAGT, the PBM binding z-score turned out to be 4.51.

ATCTCTAGGTAAAGTTCAGTGACAGATCGATAGA showed a PBM binding z-score of 4.29.

AGAACGAGTGCACGCTGAGTTGATAGCAGAGTAG yielded a PBM binding z-score of -0.2.

Sequence CCTCGGAGGACAACAGGAGGGCAGAGCTGCCAGA gave a PBM binding z-score of -1.25.

Sequence ATATTTAGGTTAGCTGGGGTCATTCAGACTAGGC came in with a PBM binding z-score of 4.63.

CCGACTGGGGCATAAGGTCACCATAAGCCAGCCC came in with a PBM binding z-score of 4.89.

For GCGACTGGGGCAAAGCAGGTTACCATCAGGTTGG, the PBM binding z-score amounted to 1.13.

Sequence CCGACTGGGGCCAAGGTTACCATACTCAGTACGA gave a PBM binding z-score of 4.51.

Consider TCATATAAGTAATACAGGTGAAAGTCGGCATCTA, for which the PBM binding z-score is 2.38.

Sequence CGAACTAGGTCATTCAGGACAGTGAATACATTGA displayed a PBM binding z-score of 6.

In the case of CAAACTAGGTCCCGAAAGGTCAAAGTCGAATGAC, the PBM binding z-score was determined as 5.24.

In the case of TGAATGAGGTTAAAGATTAGGGAACGTGGCGTCG, the PBM binding z-score was 4.94.

As for AGTCAAAGTTCATCTAGGTAATGTAAGATATGCT, the PBM binding z-score stood at 6.48.

ACTAGGAGGCCAAGTTTGGGTCACTCAAACAAAG showed a PBM binding z-score of 0.511.

Take CCGACTGGGCCATAAGGTTACCATAAGCCAGCCC: the PBM binding z-score is 2.48.

Consider GCGACTGGGGCATCAGCAGGTTACTATAACTTAA, for which the PBM binding z-score stood at 1.05.

Consider CGAACTAGGTCAAGGACGGTGAATCTCCGCACGC, for which the PBM binding z-score was 6.24.

Turning to ATCGAAAGGTCGGAGGTGAGTATACCCACCCGAA, the PBM binding z-score was determined as 3.13.

For CCAGACAGGTGAAAGGTAAATCAGTCTGGTACGC, the PBM binding z-score is 5.7.

AGAATGAGTTTACCAAAGATCAGGGAAACGCTTG came in with a PBM binding z-score of 0.55.

Regarding GCTATTAGTTGAAAGGGCTACCGAATGATTCTCG, the PBM binding z-score came to 1.52.

The sequence TCTAGCAGGCCAGAGGGTAACTCAAGAGGTACGG displayed a PBM binding z-score of 3.56.

Sequence CCTAGTTGGTCAGAAGGTCACACACCGGATATGA came in with a PBM binding z-score of 4.25.

A further test deals with PPARg:RXRa 30nM:10nM, anti-RXR (NR concentration 30 nM, RXRa partner concentration 10 nM). Described as above. Summed up: as §1
Regarding TCTCGGAGGACACGAAGCTCAGAGCTTTCCAGAG, the PBM binding z-score came out at 1.74.

Consider GCTGCTAGGTCAACTGATGGTCCGCTAAAGCTCG, for which the PBM binding z-score was determined as 0.463.

CCTAGTTGGTCAAGGTCACACTCGCTATAGGTAC: the PBM binding z-score is 1.24.

CTACCAAGGTGAACAAGGTCGCTGATTACTATTC: the PBM binding z-score was -0.0103.

Sequence ACATACAGGTGATGAAGGTAACTCAGGCTATCAT came in with a PBM binding z-score of 0.477.

In turn, TAGCCTAGGTCATGGACCAGTATACCACGCGAAC had a PBM binding z-score of 0.758.

For TAGCCTAGGTAATGCGGGCCAGTATAGTGTCGGC, the PBM binding z-score was -0.676.

CCTTTCGGGTCACGAGGTTATAGCACGACGAGCG had a PBM binding z-score of 2.96.

GATACAGGGTCAGCTAGAAGCCAGAGTATGGAAA showed a PBM binding z-score of 1.33.

As for ATTTCTAGGTAACAAGTTCAGTGAAAGAGAGGAC, the PBM binding z-score turned out to be 1.82.

As to ACTCGGAGGACAAAGGTCTGAGCTACGCCAGTGA, the PBM binding z-score was determined as 1.06.

As to CCTAGCAGGCCAGGGTCAGTCAAGCATTTCGCTT, the PBM binding z-score was -0.624.

In turn, CCTACTGGGCCCTTCAGAGGTCATTGATCATATG came in with a PBM binding z-score of 0.162.

CCTTACGGGTCACGAGGTTATACCACGACGAGCG showed a PBM binding z-score of 3.65.

On to CAAACTAGGTCAAGAGGTCAAAGTACGCTTCCCG, for which the PBM binding z-score amounted to 7.25.

For the sequence CGAACGAGGGCAAGAGTTGATAGCAAATGCCGAT, the PBM binding z-score came to 0.687.

For ATCGAAAGGTCGATGTGAGTATAGAGAAAGGGAA, the PBM binding z-score turned out to be 1.02.

In the case of CCTTACGGGTCACCCCAGGTTATAGCATCGGAGT, the PBM binding z-score was determined as 1.22.

With ATCTCTAGGTAAAGTTCAGTGACAGATCGATAGA, the PBM binding z-score was determined as 2.51.

Regarding AGAACGAGTGCACGCTGAGTTGATAGCAGAGTAG, the PBM binding z-score was -0.197.

The sequence CCTCGGAGGACAACAGGAGGGCAGAGCTGCCAGA registered a PBM binding z-score of -1.32.

In the case of ATATTTAGGTTAGCTGGGGTCATTCAGACTAGGC, the PBM binding z-score came out at 1.88.

CCGACTGGGGCATAAGGTCACCATAAGCCAGCCC showed a PBM binding z-score of 2.53.

For the sequence GCGACTGGGGCAAAGCAGGTTACCATCAGGTTGG, the PBM binding z-score was -0.557.

Sequence CCGACTGGGGCCAAGGTTACCATACTCAGTACGA came in with a PBM binding z-score of 1.74.

TCATATAAGTAATACAGGTGAAAGTCGGCATCTA came in with a PBM binding z-score of 4.28.

CGAACTAGGTCATTCAGGACAGTGAATACATTGA registered a PBM binding z-score of 3.42.

Regarding CAAACTAGGTCCCGAAAGGTCAAAGTCGAATGAC, the PBM binding z-score amounted to 2.11.

Sequence TGAATGAGGTTAAAGATTAGGGAACGTGGCGTCG returned a PBM binding z-score of 2.32.

The sequence AGTCAAAGTTCATCTAGGTAATGTAAGATATGCT gave a PBM binding z-score of 3.67.

On to ACTAGGAGGCCAAGTTTGGGTCACTCAAACAAAG, for which the PBM binding z-score is -0.488.

With CCGACTGGGCCATAAGGTTACCATAAGCCAGCCC, the PBM binding z-score came out at 0.644.

For GCGACTGGGGCATCAGCAGGTTACTATAACTTAA, the PBM binding z-score is -0.238.

As for CGAACTAGGTCAAGGACGGTGAATCTCCGCACGC, the PBM binding z-score stood at 3.95.

The sequence ATCGAAAGGTCGGAGGTGAGTATACCCACCCGAA registered a PBM binding z-score of 1.04.

In the case of CCAGACAGGTGAAAGGTAAATCAGTCTGGTACGC, the PBM binding z-score amounted to 4.

In turn, AGAATGAGTTTACCAAAGATCAGGGAAACGCTTG returned a PBM binding z-score of 0.448.

For the sequence GCTATTAGTTGAAAGGGCTACCGAATGATTCTCG, the PBM binding z-score is 0.317.

TCTAGCAGGCCAGAGGGTAACTCAAGAGGTACGG displayed a PBM binding z-score of 2.38.

Regarding CCTAGTTGGTCAGAAGGTCACACACCGGATATGA, the PBM binding z-score was found to be 1.8.
